A selection: hits, their analogues and other compounds. The true share with any hit is near 4.5%.
tim23-1 inh: growth inhibitors of tim23-1 mutant yeast, primary screen, luminescence, uHTS. inhibition, % at 20 µM. S. cerevisiae tim23-1 growth, BacTiter-Glo luminescence, 24 h. actives 1.3% (n = 330,000). AID 463212, 2010;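 active = growth inhibition of the mutant yeast at or above 50%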;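 note: temperature-sensitive mutant grown at 25 °C; plate controls were DMSO-treated mutant yeast for no effect and medium wells lacking yeast for full effect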
tim10-1 inh: growth inhibitors of tim10-1 mutant yeast, primary screen, luminescence, uHTS; inhibition, % at 20 µM; S. cerevisiae tim10-1 ts strain growth, BacTiter-Glo, 24 h; actives 2.2% (n = 330,000);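 active = inhibition of at least 40%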;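 note: mutant grown at 25 °C; 0% = DMSO wells with yeast and 100% = wells holding no yeast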
SKKanGAS inh: S. pyogenes SKKanGAS growth inhibitors in kanamycin, primary screen, streptokinase expression inhibitor project, SKKanGAS strain, BacTiter-Glo luminescence. 6 h. actives 1.3% (n = 300,000). inhibition, % at 7.5 µM;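 active = mean replicate score, as percent of positive control median, at least 50; inconclusive = mean below 50 but one replicate at or above 50; inactive = mean and every replicate below 50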;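 note: strain carries kanamycin resistance gene driven by streptokinase promoter and grows in 40 µg/ml kanamycin; loss of luminescence reflects streptokinase promoter inhibition or plain growth inhibition; 0% = median of DMSO wells and 100% = positive control at its reference dose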
PfHsp90 set2: growth inhibition of PfHsp90-expressing yeast, primary screen, antimalarial PfHsp90 inhibitor project, S. cerevisiae, BacTiter-Glo luminescence, single point, set 2 | BacTiter-Glo ATP, 48 h; yeast lacking PDR1 and PDR3 efflux regulators | inhibition, % at 9.4 µM | actives 0.32% (n = 310,000) | AID 504621, 2011;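 active = every replicate shows inhibition above about 80%, whatever the replicate mean, limit read from the data; inconclusive = mean inhibition reaches the set limit but some replicate falls short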;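 note: 0% = DMSO neutral controls and 100% = 20 µM radicicol positive controls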
TIM10 inh: growth inhibitors of isogenic TIM10 control yeast, primary screen, counter-screen for tim10-1 yeast inhibitor project, luminescence, uHTS | S. cerevisiae TIM10 strain growth, BacTiter-Glo luminescence, 24 h | inhibition, % at 10 µM | actives 1.4% (n = 330,000) | AID 463195, 2010;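 active = inhibition of 40% or more at the single tested concentration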;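 note: wild-type TIM10 isogenic control strain grown at permissive 25 °C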
NALP3 yeast inh: NALP3 inflammasome inhibitors in reconstituted yeast, primary screen, luminescence, uHTS. AID 2825, 2010. inhibition, % at 10 µM. actives 0.39% (n = 330,000). Yeast reconstituted NLRP3/ASC/caspase-1, beta-gal luminescence, 24 h;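 active = inhibition of 50% or more; inactive = inhibition below 50%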;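 note: plate controls were induced DMSO wells for no effect and uninduced yeast grown without galactose for full effect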
NALP3 yeast conf: NALP3 inhibitors retested in yeast, confirmation, luminescence, single concentration. shares compounds with NALP3 yeast inh. yeast expressing human NALP3. inhibition, % at 10 µM. AID 435006, 2010. actives 81% (n = 1,300); in the data active = inhibition above about 48%
Casp1-ASC yeast: CASP1-PYCARD signaling inhibition in yeast, confirmatory test, counterassay for NLRP3 inhibitor program, one-dose | shares compounds with NALP3 yeast inh | yeast expressing Caspase-1-ASC, luminescence counter screen | inhibition, % at 10 µM | actives 66% (n = 1,000) | AID 488784, 2010
NALP3 yeast rt: NALP3 inhibitors in yeast, repeat test, confirmation, luminescence, single concentration, retest; shares compounds with NALP3 yeast inh; yeast expressing human NALP3, luminescence read-out; actives 53% (n = 1,000); inhibition, % at 10 µM
* hit, by the source's call; ? = inconclusive; nt = no result shown. Cut-off read from the data, not from the text of the source, unless noted: active = inhibition above about 50%; inactive = the rest.

SMILES	tim23-1 inh	tim10-1 inh	SKKanGAS inh	PfHsp90 set2	TIM10 inh	NALP3 yeast inh	NALP3 yeast conf	Casp1-ASC yeast	NALP3 yeast rt
Cc1ccc(C)c(NC(=O)CN(C)S(=O)(=O)c2cccc3cccnc23)c1	24	13	1	-14	6	7	nt	nt	nt
CC(C)n1c(SCC(=O)Nc2ccc(F)cc2)nnc1C1CC1	10	6	-3	17	4	18	nt	nt	nt
CCc1ccc(/C=C2/C(=O)N(c3ccccc3)C(=S)N2CC(=O)OC)s1	42	27	-1	13	12	19	nt	nt	nt
Cc1ccc(C(=O)CSc2ncnc3ccccc23)o1	-14	2	nt	-11	4	54*	69*	73*	58*
O=C(c1cccc(C(F)(F)F)c1)C1CCCN(C(=O)/C=C/c2cnc[nH]2)C1 (stereo not given)	2	11	5	-21	-1	6	nt	nt	nt
O=C(O)c1ccc(COc2ccc(/C=N/NC(=O)c3cccs3)cc2)cc1	16	11	5	-3	2	10	nt	nt	nt
Cc1ccc(OCc2nc(-c3ccccn3)no2)cc1	46	32	1	16	27	56*	70*	72*	64*
CN(C)c1ccc(NC(=O)CSc2nnc(C3CCCCC3)n2N)cc1	-4	6	2	-31	-3	14	nt	nt	nt
CC(C)CN(C(=O)/C=C/c1nc2ccccc2s1)C1CCS(=O)(=O)C1 (stereo not given)	2	5	2	nt	-10	-1	nt	nt	nt
Cn1c(=O)c2c(ncn2CC(=O)N2CCN(C(=O)c3ccco3)CC2)n(C)c1=O	7	3	1	-5	10	14	nt	nt	nt
CC1(C)C[C@H](O)[C@@]23C[C@@H](OC2=O)[C@]2(C)C(=CCC4[C@@]5(C)CC[C@H](O)C(C)(C)C5CC[C@]42C)[C@@H]3C1 (stereo not given in full)	11	8	9	nt	4	51*	68*	41	41
CC(C)=CCc1c(O)ccc(C2COc3c(CC=C(C)C)c(O)cc(O)c3C2=O)c1O (stereo not given)	35	18	51*	106*	6	7	nt	nt	nt
CCOC(=O)C1=C(CC)Nc2ccccc2N/C1=N\S(=O)(=O)c1cccc(C(C)=O)c1	5	-9	nt	nt	6	5	nt	nt	nt
COc1cc(/C=N/NC(=O)c2csc3c2CCCC3)ccc1OCCN1CCOCC1	1	-7	0	22	11	10	nt	nt	nt
COc1ccc(-c2nnc(Nc3nc4c(OC)cccc4s3)o2)c(OC)c1	-12	6	-24	-13	-6	-5	nt	nt	nt
Brc1ccc2c(c1)CN1CCCC1=N2	8	8	2	2	21	63*	80*	53*	51*
CCNCCNC(=O)c1c(O)c2cccc3c2n(c1=O)CCC3	26	-6	-2	8	20	53*	74*	41	44
CC(C)COc1ccc(CSCCNC(=S)Nc2ccccc2)cc1	30	32	22	-39	31	53*	80*	58*	41
Cc1cc(C)n2ncc(-c3cccc(Br)c3)c2n1	22	25	-2	-5	-5	51*	62*	31	24
Cc1ccc(Cc2cc(-c3ccc(C)cc3)n[nH]c2=O)cc1	34	-14	17	0	12	10	nt	nt	nt
COc1ccc(C(=O)NN/C(C)=C/C(=O)C(F)(F)C(F)(F)C(F)(F)F)cc1	41	-11	11	-4	7	57*	45*	40	31
FC(F)(F)c1cccc(-c2nc3nc(Cl)c(Cl)nc3[nH]2)c1	5	-8	?	-11	7	61*	97*	42	45
Cc1nc2cc(NC(=O)c3ccc([N+](=O)[O-])s3)ccc2s1	44	20	16	-8	34	61*	68*	nt	nt
COc1ccc(C(=O)c2cc([N+](=O)[O-])ccc2N2CCCC2)cc1	19	29	1	23	18	56*	23	nt	nt
CC(=O)Nc1ccc(NC(=O)Cn2cnc(S(=O)(=O)N3CCOCC3)c2)cc1	-2	-1	-2	27	5	15	nt	nt	nt
SMILES	tim23-1 inh	tim10-1 inh	SKKanGAS inh	PfHsp90 set2	TIM10 inh	NALP3 yeast inh	NALP3 yeast conf	Casp1-ASC yeast	NALP3 yeast rt
O=C(/C=C/c1cccs1)N1CCc2ccccc21	22	7	11	14	-1	52*	23	nt	nt
Cn1c(C(=O)N2CCCc3ccccc32)cc2sccc21	45	21	-7	-6	31	51*	64*	40	35
CC(=O)N1N=C(c2ccc(Cl)cc2)OC1(C)C	8	0	-16	34	7	71*	51*	52*	34
Cc1ccc(NC(=O)CCn2cccc2)cc1C	13	-14	-4	-11	-8	59*	74*	43	39
O=S(=O)(Nc1cccc(-c2cn3c(n2)SCC3)c1)c1ccccc1	-1	-10	3	18	7	12	nt	nt	nt
Cc1noc(C)c1S(=O)(=O)Nc1ccc(C(C)C)cc1	32	12	2	1	16	39	nt	nt	nt
COc1cccc(OC)c1C(=O)Nc1nc2ccc([N+](=O)[O-])cc2s1	16	18	13	16	35	55*	74*	nt	nt
Brc1cccc(/C=N/Nc2nc(N3CCCCC3)nc(N3CCCCC3)n2)c1	12	9	12	nt	12	2	nt	nt	nt
NCCc1nnc(SCC(=O)c2ccc(Cl)cc2)o1	10	-1	6	19	0	56*	71*	nt	nt
c1ccc2nc(-c3nc4ccccc4[nH]3)ccc2c1	22	15	14	35	23	53*	67*	42	42
COCC1CCN(C(=O)C2CCC(=O)N(CCc3cccc(F)c3)C2)CC1 (stereo not given)	14	2	0	1	8	7	nt	nt	nt
CCc1cccc(NC(=S)N2CCC(c3ccccc3)C2)c1 (stereo not given)	36	18	9	12	39	52*	56*	62*	45
CN(C)S(=O)(=O)c1ccc(C(=O)Nc2nnc(-c3cccs3)o2)cc1	-7	9	-2	20	11	0	nt	nt	nt
COc1ccc(-n2ccnc(SCC(=O)NC3CCCC3)c2=O)cc1OC	11	-2	6	-5	16	16	nt	nt	nt
CCn1c(=O)c(C(=O)NNC(=O)c2ccc(Cl)cc2Cl)c(O)c2ccccc21	34	-28	75*	9	14	55*	75*	21	25
CCC(C)c1ccc(N(CC(=O)NC(C)(C)C)C(=O)CNC(=O)c2cccs2)cc1 (stereo not given)	20	35	-9	-1	12	-22	nt	nt	nt

Assay outcomes (PubChem BioAssay)
